Records with an inconclusive call do not appear. Active and inactive are the calls of the source. The calls were made as follows, unless noted: active = hit-call score of the fitted dose curve at least 0.9, where 1 is the maximum; inactive = score below 0.9.
Experiments:
[1] = target: Paired box protein Pax-6 (Homo sapiens) (UniProt P26367); assay: ATG_Pax6_CIS: Attagene CIS-FACTORIAL HepG2 Assay for human Paired Box 6 (PAX6) (AID 2282956); settings: HepG2 CIS-FACTORIAL PAX6 reporter transcription, RNA readout; actives raise or lower the signal
How it was run: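 HepG2 cells transiently transfected with cis-promoter-driven multiplexed reporter units sensing endogenous transcription factor activity; 24 h chemical exposure. Reporter mRNA quantified by RT-PCR, 6-FAM labelling, HpaI digestion and capillary electrophoresis; bidirectional fit versus DMSO baseline.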

[2] = ATG_PXRE_CIS: Attagene CIS-FACTORIAL HepG2 Assay for human Pregnane X Receptor Element (PXRE) (AID 2282957); settings: HepG2 Attagene CIS-FACTORIAL PXRE reporter, mRNA; actives raise or lower the signal
How it was run: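 Cells: HepG2, transiently transfected reporter units under cis promoter control. Exposure: 24 h. Detection: reporter mRNA via RT-PCR/CE fluorescence; bidirectional fitting, DMSO-referenced.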

[3] = ATG_PPRE_CIS: Attagene CIS-FACTORIAL HepG2 Assay for human Peroxisome Proliferator-activated Response Element (PPRE) (AID 2282958); settings: HepG2 PPRE cis-element reporter, Attagene transcription factor profiling; actives raise or lower the signal
How it was run: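 In this cell-based multiplex, a PPRE cis element drives a reporter sequence in transiently transfected HepG2 cells. Following 24 h treatment, labeled cDNA amplicons are sized and quantified by capillary electrophoresis, with DMSO defining baseline.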

[4] = ATG_RORE_CIS: Attagene CIS-FACTORIAL HepG2 Assay for human RAR-related Orphan Receptor Element (RORE) (AID 2282959); settings: HepG2 Attagene cis-factorial RORE reporter, mRNA; actives raise or lower the signal
How it was run: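 Endogenous factor activity at a cis response element is read as reporter transcript levels in HepG2 cells, 24 h post-dose. Transcripts are quantified by RT-PCR with capillary electrophoresis, and data fitted in both directions against DMSO.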

[5] = ATG_Sox_CIS: Attagene CIS-FACTORIAL HepG2 Assay for human SRY-box transcription factor (SOX) (AID 2282960); settings: HepG2 Attagene cis-factorial SOX reporter, mRNA; actives raise or lower the signal
How it was run: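 Measures mRNA induction of a SOX1-associated reporter in HepG2 after 24 h dosing. Fluorescently labelled RT-PCR fragments are separated by capillary electrophoresis, and gain or loss relative to DMSO control is fitted.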

[6] = ATG_SREBP_CIS: Attagene CIS-FACTORIAL HepG2 Assay for human Sterol Regulatory Element Binding (SREBP) (AID 2282962); settings: HepG2 Attagene cis-factorial SREBP reporter, mRNA; actives raise or lower the signal
How it was run: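 HepG2 cells transiently transfected with multiplexed cis-promoter reporter units sensing endogenous transcription factors; reporter mRNA measured 24 h after dosing by RT-PCR, 6-FAM labeling, HpaI digestion and capillary electrophoresis. Bidirectional fit versus DMSO.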

[7] = target: Signal transducer and activator of transcription 3 (Homo sapiens) (UniProt P40763); assay: ATG_STAT3_CIS: Attagene CIS-FACTORIAL HepG2 Assay for human Signal Transducer and Activator of Transcription 3 (STAT3) (AID 2282963); settings: HepG2, Attagene cis-factorial STAT3 reporter transcription; actives raise or lower the signal
How it was run: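 HepG2 cells transiently transfected with multiple cis-element-driven reporter units report endogenous transcription factor activity. After 24 h compound exposure, reporter mRNA is measured by RT-PCR, 6-FAM labelling, HpaI digestion and capillary electrophoresis. Fitted bidirectionally versus DMSO.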

[8] = ATG_TA_CIS: Attagene CIS-FACTORIAL HepG2 Assay for human TA Basal Promoter (AID 2282964); settings: HepG2 Attagene CIS-factorial TA basal promoter reporter; actives raise or lower the signal
How it was run: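 Cis-factorial format in HepG2: reporters report endogenous factors, not chimeric Gal4 fusions. After 24 h treatment, reporter transcripts were measured by RT-PCR-capillary electrophoresis fluorescence, analysed bidirectionally versus DMSO.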

[9] = ATG_TCF_b_cat_CIS: Attagene CIS-FACTORIAL HepG2 Assay for human T-Cell-Factor with beta-catenin (TCF/b-cat) (AID 2282965); settings: HepG2 TCF/beta-catenin cis-reporter transcription, actives raise or lower the signal
How it was run: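 HepG2 cells transiently transfected with cis-promoter-driven multiplexed reporter units; reporter mRNA measured 24 h after dosing by RT-PCR, FAM labelling, HpaI digestion and capillary electrophoresis. Bidirectional fitting relative to DMSO baseline.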

[10] = ATG_TAL_CIS: Attagene CIS-FACTORIAL HepG2 Assay for human TAL Basal Promoter (AID 2282966); settings: HepG2 Attagene cis-factorial TAL promoter reporter; actives raise or lower the signal;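 also: background control endpoint measuring basal TAL promoter reporter mRNA not a specific factor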
How it was run: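 RT-PCR plus capillary electrophoresis quantifies reporter mRNA induction in transiently transfected HepG2 cells after 24 h chemical treatment. DMSO serves as negative control and baseline for bidirectional fitting.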

[11] = ATG_TGFb_CIS: Attagene CIS-FACTORIAL HepG2 Assay for human Transforming Growth Factor (TGF) (AID 2282967); settings: HepG2 Attagene CIS TGFb reporter, mRNA transcription; actives raise or lower the signal
How it was run: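 Multiplexed cis-reporter HepG2 system, 24 h treatment; mRNA induction read by fluorescence after RT-PCR and CE; DMSO negative control, bidirectional curve fitting.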

[12] = ATG_VDRE_CIS: Attagene CIS-FACTORIAL HepG2 Assay for human Vitamin D Receptor Element (VDRE) (AID 2282968); settings: HepG2 VDRE cis-reporter transcription, actives raise or lower the signal
How it was run: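 Transiently transfected HepG2 cells carrying cis-regulated reporter transcription units were exposed for 24 h. Reporter mRNA was measured by RT-PCR with fluorescent labelling and capillary electrophoresis, and fitted in both directions against DMSO.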

[13] = target: X-box-binding protein 1 (Homo sapiens) (UniProt P17861); assay: ATG_Xbp1_CIS: Attagene CIS-FACTORIAL HepG2 Assay for human X-box Binding Protein 1 (XBP1) (AID 2282972); settings: HepG2 XBP1 cis-element reporter, Attagene multiplex; actives raise or lower the signal
How it was run: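 HepG2 cells transiently transfected with multiple cis-element reporter units report endogenous TF activity; 24 h exposure, then reporter mRNA measured by RT-PCR, 6-FAM labelling, HpaI digestion and capillary electrophoresis. Bidirectional fitting versus DMSO.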

[14] = ATG_GAL4_TRANS: Attagene TRANS-FACTORIAL HepG2 Assay for GAL4 (Internal Marker) (AID 2282976; active = hit-call score of the fitted dose curve at least 0.9, where 1 is the maximum); settings: HepG2 Attagene TRANS GAL4 internal marker reporter
How it was run: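 In transfected human HepG2 liver cells dosed 24 h, GAL4 reporter mRNA serves as a baseline marker. Detection by RT-PCR with fluorescent capillary electrophoresis, activity fitted upward relative to DMSO.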

[15] = target: Estrogen-related receptor gamma (Homo sapiens) (UniProt P62508); assay: ATG_ERRg_TRANS: Attagene TRANS-FACTORIAL HepG2 Assay for human Estrogen-Related Receptor gamma (ERRg) (AID 2282977; active = hit-call score of the fitted dose curve at least 0.9, where 1 is the maximum;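 also: hits increase reporter signal over DMSO so potencies reflect activators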); settings: HepG2 Attagene TRANS reporter, ERRg transactivation
How it was run: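 HepG2 cells transiently transfected with multiplexed GAL4-UAS reporter units driven by chimeric NR-Gal4 proteins; 24 h exposure. Reporter mRNA quantified by RT-PCR, fluorescent labelling, HpaI digestion and capillary electrophoresis; gain of signal vs DMSO.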

[16] = ATG_M_19_TRANS: Attagene TRANS-FACTORIAL HepG2 Assay for M19 Transcription Factor (Internal Marker) (AID 2282974; active = hit-call score of the fitted dose curve at least 0.9, where 1 is the maximum); settings: HepG2 Attagene TRANS-FACTORIAL M19 internal marker reporter
How it was run: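 Reporter mRNA induction was measured in transfected HepG2 cells 24 h after dosing. Endpoint fitted upward relative to DMSO and serves as a background control within the multiplexed TRANS panel.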

[17] = target: Transcription factor Sp1 (Homo sapiens) (UniProt P08047); assay: ATG_Sp1_CIS: Attagene CIS-FACTORIAL HepG2 Assay for human Specificity Protein 1 (Sp1) (AID 2282961); settings: HepG2 Sp1 cis-reporter transcription, actives raise or lower the signal
How it was run: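 Cells: HepG2, transiently transfected with cis-regulated multiplexed reporters. Exposure: 24 h. Detection: reporter transcripts amplified, fluorescently labeled, restriction-digested and sized by capillary electrophoresis. Analysis: bidirectional fit relative to DMSO.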

[18] = target: Steroid hormone receptor ERR1 (Homo sapiens) (UniProt P11474); assay: ATG_ERRa_TRANS: Attagene TRANS-FACTORIAL HepG2 Assay for human Estrogen-Related Receptor alpha (ERRa) (AID 2282971; active = hit-call score of the fitted dose curve at least 0.9, where 1 is the maximum); settings: HepG2 Attagene TRANS reporter, ERRa transactivation
How it was run: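 Reporter transcripts from ERRa-Gal4 chimera activity measured in transiently transfected human HepG2 cells 24 hours after dosing, using RT-PCR with 6-FAM primer extension, HpaI digestion and capillary electrophoresis; DMSO is baseline.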

Measured: AC50

Chain of Paired box protein Pax-6 (Homo sapiens) (P26367 whole entry, looked up): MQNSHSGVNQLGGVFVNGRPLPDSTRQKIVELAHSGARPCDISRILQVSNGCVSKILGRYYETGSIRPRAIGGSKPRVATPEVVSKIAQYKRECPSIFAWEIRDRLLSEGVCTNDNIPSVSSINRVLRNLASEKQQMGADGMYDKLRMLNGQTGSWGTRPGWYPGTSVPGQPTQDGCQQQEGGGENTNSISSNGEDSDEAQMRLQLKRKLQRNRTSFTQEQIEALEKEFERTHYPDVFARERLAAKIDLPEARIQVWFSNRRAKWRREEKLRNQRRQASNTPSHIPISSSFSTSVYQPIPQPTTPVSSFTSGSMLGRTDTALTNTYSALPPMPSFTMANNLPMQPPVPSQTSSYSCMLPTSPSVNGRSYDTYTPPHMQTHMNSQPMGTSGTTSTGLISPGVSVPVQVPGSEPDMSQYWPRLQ
Chain of X-box-binding protein 1 (Homo sapiens) (P17861 whole entry, looked up): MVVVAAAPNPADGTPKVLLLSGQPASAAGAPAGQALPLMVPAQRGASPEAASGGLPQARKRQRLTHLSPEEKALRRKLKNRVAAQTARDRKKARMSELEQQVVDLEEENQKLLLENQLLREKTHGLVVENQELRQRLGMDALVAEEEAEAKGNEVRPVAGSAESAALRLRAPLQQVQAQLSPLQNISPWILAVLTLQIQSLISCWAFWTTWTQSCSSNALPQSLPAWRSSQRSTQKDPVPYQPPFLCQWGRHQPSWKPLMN
Chain of Signal transducer and activator of transcription 3 (Homo sapiens) (P40763 whole entry, looked up): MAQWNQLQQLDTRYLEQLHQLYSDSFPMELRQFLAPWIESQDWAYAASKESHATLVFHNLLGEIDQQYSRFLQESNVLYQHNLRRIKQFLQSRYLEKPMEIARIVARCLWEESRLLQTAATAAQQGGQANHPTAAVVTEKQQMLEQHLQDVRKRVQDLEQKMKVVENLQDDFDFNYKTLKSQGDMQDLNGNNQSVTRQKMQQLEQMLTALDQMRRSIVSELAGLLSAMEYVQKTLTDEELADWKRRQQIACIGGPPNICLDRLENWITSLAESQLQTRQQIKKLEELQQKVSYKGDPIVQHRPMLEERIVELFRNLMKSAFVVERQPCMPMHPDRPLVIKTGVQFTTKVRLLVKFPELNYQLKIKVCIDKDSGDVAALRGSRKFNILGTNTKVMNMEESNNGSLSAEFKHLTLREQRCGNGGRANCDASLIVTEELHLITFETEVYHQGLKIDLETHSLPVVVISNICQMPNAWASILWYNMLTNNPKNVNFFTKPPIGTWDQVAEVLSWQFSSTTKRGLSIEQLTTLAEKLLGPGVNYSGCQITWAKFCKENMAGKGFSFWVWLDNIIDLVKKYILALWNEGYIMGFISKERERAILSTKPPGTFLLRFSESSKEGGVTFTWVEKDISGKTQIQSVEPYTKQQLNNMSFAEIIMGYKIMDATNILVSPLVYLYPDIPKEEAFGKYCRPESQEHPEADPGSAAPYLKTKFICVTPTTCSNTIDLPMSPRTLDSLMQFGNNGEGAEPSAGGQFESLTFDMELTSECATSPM
Chain of Estrogen-related receptor gamma (Homo sapiens) (P62508 whole entry, looked up, the tested form may be a part): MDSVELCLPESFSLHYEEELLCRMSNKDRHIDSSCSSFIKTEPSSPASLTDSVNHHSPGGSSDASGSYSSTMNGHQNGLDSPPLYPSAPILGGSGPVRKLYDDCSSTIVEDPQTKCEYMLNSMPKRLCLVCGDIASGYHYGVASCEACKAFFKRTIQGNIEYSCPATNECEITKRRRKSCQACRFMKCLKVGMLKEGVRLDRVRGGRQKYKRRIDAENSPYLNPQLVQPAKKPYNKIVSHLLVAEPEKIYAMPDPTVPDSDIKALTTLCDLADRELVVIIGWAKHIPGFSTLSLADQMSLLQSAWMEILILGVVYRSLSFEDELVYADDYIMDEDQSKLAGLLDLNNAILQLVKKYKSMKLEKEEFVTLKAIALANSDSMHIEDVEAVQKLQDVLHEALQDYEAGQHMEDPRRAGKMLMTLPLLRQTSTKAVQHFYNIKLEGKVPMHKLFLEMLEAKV
Chain of Transcription factor Sp1 (Homo sapiens) (P08047 whole entry, looked up): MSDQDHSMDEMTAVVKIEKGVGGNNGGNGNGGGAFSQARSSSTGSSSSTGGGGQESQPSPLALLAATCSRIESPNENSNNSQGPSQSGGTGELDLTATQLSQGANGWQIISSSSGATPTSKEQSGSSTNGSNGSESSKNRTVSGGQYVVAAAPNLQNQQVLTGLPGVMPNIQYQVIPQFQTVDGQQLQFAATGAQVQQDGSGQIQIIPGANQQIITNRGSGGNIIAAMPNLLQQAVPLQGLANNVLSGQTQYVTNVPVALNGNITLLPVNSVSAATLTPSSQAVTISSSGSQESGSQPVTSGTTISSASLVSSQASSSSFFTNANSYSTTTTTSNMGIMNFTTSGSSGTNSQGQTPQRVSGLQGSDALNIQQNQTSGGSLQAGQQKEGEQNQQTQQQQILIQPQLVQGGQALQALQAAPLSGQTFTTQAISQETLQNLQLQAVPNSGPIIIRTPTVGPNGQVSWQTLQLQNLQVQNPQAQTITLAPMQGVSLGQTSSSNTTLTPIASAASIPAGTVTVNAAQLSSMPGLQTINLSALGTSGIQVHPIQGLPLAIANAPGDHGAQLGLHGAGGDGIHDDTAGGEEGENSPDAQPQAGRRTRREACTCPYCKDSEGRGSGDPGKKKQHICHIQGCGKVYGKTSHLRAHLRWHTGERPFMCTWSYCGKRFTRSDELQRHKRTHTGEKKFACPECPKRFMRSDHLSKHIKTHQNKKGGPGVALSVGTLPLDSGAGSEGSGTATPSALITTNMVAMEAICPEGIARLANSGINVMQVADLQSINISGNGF
Chain of Steroid hormone receptor ERR1 (Homo sapiens) (P11474 whole entry, looked up, the tested form may be a part): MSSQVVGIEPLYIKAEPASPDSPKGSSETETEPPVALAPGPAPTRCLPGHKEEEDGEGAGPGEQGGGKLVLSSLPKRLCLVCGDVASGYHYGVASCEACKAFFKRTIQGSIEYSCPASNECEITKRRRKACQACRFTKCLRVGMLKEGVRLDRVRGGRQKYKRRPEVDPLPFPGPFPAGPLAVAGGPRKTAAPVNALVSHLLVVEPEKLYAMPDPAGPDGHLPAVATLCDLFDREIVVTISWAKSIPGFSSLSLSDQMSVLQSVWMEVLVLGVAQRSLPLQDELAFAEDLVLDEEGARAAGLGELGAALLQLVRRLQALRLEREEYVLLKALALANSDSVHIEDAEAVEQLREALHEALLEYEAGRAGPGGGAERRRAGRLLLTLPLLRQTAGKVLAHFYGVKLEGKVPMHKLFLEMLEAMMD

COc1cc(C(C)(C)C)c(O)c(C(C)(C)C)c1
active: [2] 2.09 µM
inactive: [1] | [3] | [4] | [5] | [6] | [7] | [8] | [9] | [10] | [11] | [12] | [13] | [14] | [15]

CSc1nc(NC2CC2)nc(NC(C)(C)C)n1
active: [2] 0.911 µM | [3] 100 µM | [9] 51.7 µM
inactive: [1] | [4] | [7] | [8] | [10] | [11] | [13] | [16]

C=CC(=O)OCCn1c(=O)n(CCOC(=O)C=C)c(=O)n(CCOC(=O)C=C)c1=O
active: [1] 15.7 µM | [17] 8.63 µM | [7] 27 µM | [9] 9.02 µM | [12] 4.16 µM | [13] 8.6 µM
inactive: [2] | [3] | [4] | [6] | [8] | [10] | [11] | [18] | [14] | [15]

O=C(O)c1snc(Cl)c1Cl
inactive: [3] | [17] | [6] | [7] | [8] | [10] | [11]
active: [1] 188 µM | [2] 26.8 µM | [5] 173 µM | [9] 167 µM | [12] 161 µM | [13] 140 µM
